Bioassay records (PubChem BioAssay)
MazF activator – MazEF (E. coli) toxin RNase activation; P0AE70; FAM/BHQ RNA-DNA oligo cleavage fluorescence, 5 h; activation, % at 20 µM; 350,000 compounds, 0.32% hits; AID 504720; in the data active = activation above about 50%
Mtb bLac sens – beta-lactam sensitization of Mtb H37Rv; M. tuberculosis H37Rv growth with meropenem, percent inhibition; inhibition, % at 25 µM; 330,000 compounds, 0.27% hits; call rule not given here;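 note: growth measured after seven days incubation then overnight dye step; 0% = bacteria only wells and 100% = bacteria with antibiotic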
FBA Mtb inh – Mtb fructose-bisphosphate aldolase inhibition | P9WQA3 | purified M. tuberculosis FBA, fluorescence read-out | inhibition, % at 1 µM | 360,000 compounds, 2.3% hits | AID 588726;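 note: 0% = vehicle and 100% = reference inhibitor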
Target sequence (P9WQA3 whole entry, looked up): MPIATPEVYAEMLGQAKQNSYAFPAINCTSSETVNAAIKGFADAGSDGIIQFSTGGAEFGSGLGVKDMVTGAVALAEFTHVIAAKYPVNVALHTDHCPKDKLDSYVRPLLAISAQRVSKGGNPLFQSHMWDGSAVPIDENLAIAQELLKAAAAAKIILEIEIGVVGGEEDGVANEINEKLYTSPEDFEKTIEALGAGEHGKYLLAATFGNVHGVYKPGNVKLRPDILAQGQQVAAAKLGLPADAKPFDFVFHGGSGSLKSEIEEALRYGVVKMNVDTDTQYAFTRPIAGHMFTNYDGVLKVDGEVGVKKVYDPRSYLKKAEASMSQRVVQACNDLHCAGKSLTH
GDH-TPI counter-1 – inhibits GDH-TPI coupling enzymes, artifact for Mtb FBA screen; GDH-TPI coupled enzyme counterscreen, NADH absorbance; inhibition, % at 4.8 µM; 360,000 compounds, 1.2% hits; AID 588335; in the data active = inhibition above about 30%;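 note: 0% = DMSO wells and 100% = wells lacking the enzyme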
CCHF vOTU inh – blocks the CCHF virus ovarian tumor domain protease; CCHFV vOTU protease, Pep-AMC fluorescence; inhibition, % at 11.5 µM; 370,000 compounds, 0.55% hits; in the data active = inhibition above about 30%; note: 0% = vehicle wells with enzyme and 100% = no enzyme wells
Mtb FBA inh conf – Mtb FBA inhibition, confirmed; shares compounds with FBA Mtb inh; purified M. tuberculosis FBA, fluorescence read-out; inhibition, % at 1 µM; 5,600 compounds, 78% hits; AID 651616;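 note: 0% = vehicle wells and 100% = reference inhibitor wells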
GDH-TPI counter-2 – counter-screen for M. tuberculosis FBA inhibitors: GDH-TPI coupled enzyme inhibition; shares compounds with FBA Mtb inh; GDH-TPI coupled enzyme counterscreen, fluorescence; inhibition, % at 1 µM; 5,600 compounds, 81% hits; in the data active = inhibition above about 10%
* = called active by the depositor. This is a sample that favours compounds with a hit; in the whole collection about 4% have one here. Cut-off read from the data, not from the text of the source, unless noted: active = inhibition above about 27%; inactive = the rest.

How did O=c1ccc2ccc(OCCOc3cccc(Cl)c3)cc2o1 do in these assays?
MazF activator: 0; Mtb bLac sens: 4; FBA Mtb inh: 49*; GDH-TPI counter-1: 11; CCHF vOTU inh: -23; Mtb FBA inh conf: 173*; GDH-TPI counter-2: 157*

How did Cc1ccccc1NC(=O)[C@H]1CC(=O)O[C@@H]1c1ccccc1 do in these assays?
CCHF vOTU inh: -7

What do the screens show for `COc1ccc(S(=O)(=O)N(C)C[C@H]2OCc3cn(nn3)CCCC(=O)N([C@@H](C)CO)C[C@@H]2C)cc1`?
FBA Mtb inh: 2; CCHF vOTU inh: 2

What do the screens show for `CC1(C)CC(=O)c2cc(OCC(=O)N3CCCCCC3)ccc2O1`?
MazF activator: -3; FBA Mtb inh: 46*; GDH-TPI counter-1: 0; CCHF vOTU inh: -104; Mtb FBA inh conf: 88*; GDH-TPI counter-2: 95*

What do the screens show for `Nc1ccccc1C(=O)NC1CCCNC1=O` (stereo not given)?
MazF activator: 1; Mtb bLac sens: -7; FBA Mtb inh: 61*; GDH-TPI counter-1: -2; CCHF vOTU inh: -8; Mtb FBA inh conf: active; GDH-TPI counter-2: active

Results for O=C(COc1cc2oc(=O)c3c(c2cc1Cl)CCCC3)N1C[C@H]2C[C@@H](C1)c1cccc(=O)n1C2 ?
MazF activator: 1; Mtb bLac sens: -9; FBA Mtb inh: 35*; GDH-TPI counter-1: 21; CCHF vOTU inh: -12; Mtb FBA inh conf: 122*; GDH-TPI counter-2: 87*

How did C=CCn1c(N)c(C(=O)Nc2ccccc2)c2nc3ccccc3nc21 do in these assays?
MazF activator: 1; Mtb bLac sens: 53; FBA Mtb inh: 10; GDH-TPI counter-1: 5; CCHF vOTU inh: 10

How did CCc1ccc2c(c1)C(C)=CC(C)(C)N2 do in these assays?
MazF activator: 8; Mtb bLac sens: -6; FBA Mtb inh: -1; GDH-TPI counter-1: 5; CCHF vOTU inh: 3

Results for CS(=O)(=O)c1ccc(-c2cnc3c(NC=O)cc(-c4ccsc4)cn23)cc1 ?
FBA Mtb inh: 29*; GDH-TPI counter-1: 19; CCHF vOTU inh: 4; Mtb FBA inh conf: 167*; GDH-TPI counter-2: 136*

What do the screens show for `Cc1cc(C)nc(SCc2nnc(SCC(N)=O)n2Cc2ccco2)n1`?
MazF activator: 8; Mtb bLac sens: -6; FBA Mtb inh: 5; GDH-TPI counter-1: 2; CCHF vOTU inh: 5

What do the screens show for `CCCOc1ccc(-c2nc(C#N)c(N3CCN(C)CC3)o2)cc1`?
MazF activator: 0; Mtb bLac sens: 22; FBA Mtb inh: 40*; GDH-TPI counter-1: 4; CCHF vOTU inh: -20; Mtb FBA inh conf: -5; GDH-TPI counter-2: 1

Results for O=C(CSc1nnc(-c2cccnc2)n1Cc1ccco1)Nc1ccc(F)cc1Cl ?
CCHF vOTU inh: -6

How did Cc1cc(=O)oc2cc(OCC(=O)OCC(=O)Nc3c(C)n(C)n(-c4ccccc4)c3=O)ccc12 do in these assays?
MazF activator: -8; Mtb bLac sens: 1; FBA Mtb inh: 3; GDH-TPI counter-1: -1; CCHF vOTU inh: 3

How did Cc1cc(=O)oc2cc(OCC(=O)N3CCN(Cc4ccccc4)CC3)ccc12 do in these assays?
MazF activator: 6; Mtb bLac sens: -10; FBA Mtb inh: 35*; GDH-TPI counter-1: 17; CCHF vOTU inh: -5; Mtb FBA inh conf: 9; GDH-TPI counter-2: -3

What do the screens show for `CC(=O)N1CCC2(CC1)CC(=O)c1cc(OCC(=O)N3CCCC3)ccc1O2`?
MazF activator: -11; Mtb bLac sens: -3; FBA Mtb inh: 60*; GDH-TPI counter-1: 9; CCHF vOTU inh: -138; Mtb FBA inh conf: 48*; GDH-TPI counter-2: 45*

Results for Cc1nc2nc(-c3ccc(F)cc3)cn2nc1C ?
MazF activator: -9; Mtb bLac sens: inconclusive; FBA Mtb inh: 50*; GDH-TPI counter-1: 9; CCHF vOTU inh: -161; Mtb FBA inh conf: 43*; GDH-TPI counter-2: 38*

What do the screens show for `O=[N+]([O-])c1ccc(O)c(C=Nc2cccc3ccccc23)c1`?
MazF activator: 5; Mtb bLac sens: 20; FBA Mtb inh: 23; GDH-TPI counter-1: 15; CCHF vOTU inh: -6

Results for CS(=O)(=O)Nc1ccccc1C(=O)NCc1ccccc1Cl ?
MazF activator: -12; Mtb bLac sens: 1; FBA Mtb inh: 5; GDH-TPI counter-1: 0; CCHF vOTU inh: -4
